uPA generation = cell surface uPA generation inhibition; cell surface uPA generation assay, qHTS; Potency, µM (doses to about 38.3 µM), actives largely listed as inhibitors; 330,000 compounds, 0.31% hits; active = well fitted inhibition curve with a large enough effect; inconclusive = small, poorly fitted or top-dose-only effect; inactive = no such curve, though single readings can be large or run the other way; tested in mouse RAW 264.7 cells; note: nearly all actives have a fitted effect of over 55% in size
BCR signal inh = chronic active BCR signaling inhibition; AID 493014; ABC-DLBCL IkBa-CBG/CBR reporter, luminescence ratio, 4 h; Potency, µM (top dose mostly 46.1 µM), hits mostly inhibitors; 340,000 compounds, 0.05% hits; active = well fitted inhibition curve with a large enough effect in the signal ratio, with a control signal flat, not every such curve was filed as active; inconclusive = small, poorly fitted or top-dose-only effect, or effect the other way, or a change in a side signal; the % refers to the signal ratio
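Compounds up to 46 uM were incubated four hours with TMD8 cells whose green CBG68 luciferase is fused to IkappaBalpha; red CBR luminescence normalised the signal, and concentration-effect curves were fitted to fusion, red and ratio data.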
FUS suppressor = FUS proteinopathy suppression in yeast. S. cerevisiae FUS-expressing, growth rescue, OD600, 24 h. Potency, µM (highest dose often 76.6 µM), most hits filed as activators. 390,000 compounds, 0.24% hits. AID 1347120; note: nearly all actives have a fitted effect of over 55% in size
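Cultures pregrown in 2.5% raffinose medium are shifted to minimal medium containing 2% galactose to express toxic FUS. Compounds are tested at several concentrations. After 24hr at 30C, growth is quantified at 600 nm absorbance.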
Abeta rescue = A-beta toxicity reversal in yeast. yeast expressing A-beta42, growth rescue, OD600, 48 h; response scale: 0% DMSO, 100% iron-clioquinol control. Potency, µM (highest dose often 46.1 µM), usual class: activators. 410,000 compounds, 0.063% hits. AID 1347071; note: nearly all actives have a fitted effect of over 55% in size
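Yeast A-beta toxicity model in growth medium with pinned compounds, 48 h at 30 C; growth read as absorbance at 600 nm. Normalized to FeCl3/clioquinol equimolar mix (positive) and DMSO (negative).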
TDP43 rescue = inhibitors of TDP-43 toxicity in yeast | TDP-43 expressing yeast growth rescue, BacTiter-Glo, 24 h | Potency, µM (titrated, usually from 46.1 µM), hits mostly activators | 410,000 compounds, 1.8% hits | AID 652104; note: nearly all actives have a fitted effect of over 50% in size
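Cell-based yeast growth screen: TDP-43 expression induced in galactose, inoculum OD600=0.02 after raffinose pregrowth to mid-log. Read-out BacTiter-Glo luminescence at 24 hr, 30 deg C; inhibition of toxicity seen as signal increase.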
aSyn rescue = inhibitors of alpha-synuclein toxicity in yeast; Yeast expressing alpha-synuclein, growth rescue, BacTiter-Glo, 24 h; Potency, µM (highest dose often 46.1 µM), most hits filed as activators; AID 652106; 370,000 compounds, 0.14% hits; note: nearly all actives have a fitted effect of over 65% in size
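Rescue of yeast growth: cells expressing toxic alpha-synuclein, induced in galactose at OD600 0.02, incubated with compound 24 h at 30 C. ATP luminescence quantified growth; inhibitors of toxicity appear as activators.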
Large screens that a line does not name were inactive. Only some compounds are listed: those with a hit (about 2.3% of all), similar ones and a draw of the others. Unless noted, calls come from the whole dose curve; as a rule, active = well fitted curve in the direction sought with a large enough effect; inconclusive = small, poorly fitted or top-dose-only effect, or another doubt; inactive = no such curve, though single readings can be large; an effect the other way counts as inactive or inconclusive.

OC(c1ccc(F)c(F)c1)c1nc(-c2cccc(F)c2)cs1 (stereo unspecified)	TDP43 rescue 22.4µM (no result: uPA generation, BCR signal inh)
Cc1nc(CCNC(=O)Cc2ccccc2)cs1	none
CCOC(=O)C1CCN(C(=O)/C=C/c2ccc(S(=O)(=O)N3CCOCC3)cc2)CC1	none
CC(=O)N1CCc2c(sc3c2c(=O)n(CCc2ccccc2)c(=O)n3Cc2ccccc2C)C1	FUS suppressor inconclusive, TDP43 rescue 35µM (no result: uPA generation, BCR signal inh, aSyn rescue)
Cc1cc(C)nc(/N=C(\N)Nc2cccc(OCc3ccccc3)c2)n1	uPA generation 7.08µM, BCR signal inh inconclusive
O=C(Oc1cccc2cccnc12)c1ccc(Br)o1	none
CCCOc1ccc(-c2nnc(-c3ccco3)o2)cc1	BCR signal inh inconclusive, TDP43 rescue inconclusive
COC(=O)[C@@]12CCCCN1[C@H](c1ccc(-c3ccc(F)cc3)c(OC)c1)[C@@H]1C(=O)N(C)C(=O)[C@@H]12	TDP43 rescue 15.8µM, aSyn rescue inconclusive
O=C(Nc1cccc(-c2nc3cccnc3s2)c1)c1cccc(Br)c1	TDP43 rescue 6.31µM (no result: uPA generation, BCR signal inh, aSyn rescue)
Cc1ccccc1C(=O)Oc1ccc(Br)cc1C(=S)N1CCCC1	none
O=C(Nc1ccc(Cl)c(Cl)c1)N1CCSCC1	BCR signal inh inconclusive, TDP43 rescue 12.6µM
COc1ccc([C@H]2CC(=O)C=C(c3ccccc3)C2)cc1OC	TDP43 rescue inconclusive
COCCNc1ccc(-c2nc(-c3ccccn3)no2)cc1[N+](=O)[O-]	none (no result: uPA generation, BCR signal inh, aSyn rescue)
O=c1[nH]nc(CNc2ccc(OC(F)(F)F)cc2)c2ccccc12	BCR signal inh inconclusive, TDP43 rescue 14µM
CC(=O)N1c2ccc(S(=O)(=O)NCCC(=O)NC3CCCC(C)C3C)cc2CC1C (stereo unspecified)	none
c1ccc(-c2nnc3sc(-c4csc5c4CCCC5)nn23)cc1	TDP43 rescue 20µM (no result: FUS suppressor)
CCc1nc2cc(CC(=O)O)ccc2o1	none
COc1ccccc1C1CC(c2cccs2)=Nc2ccccc2S1 (stereo unspecified)	BCR signal inh inconclusive
COc1cccc(NC(=O)CN(C)C(=O)c2cccnc2Nc2cccc(C(F)(F)F)c2)c1	BCR signal inh inconclusive, FUS suppressor inconclusive, TDP43 rescue inconclusive
Cc1nc2scc(-c3cccs3)c2c(=O)[nH]1	none
CCC1CCc2sc(C(=O)N(C)CC(=O)Nc3ccc(OC)cc3)cc2C1 (stereo unspecified)	TDP43 rescue 11µM
COc1ccc(Cl)cc1NC(=O)CN(C)CC(=O)Nc1ccc(S(N)(=O)=O)cc1	none
COC(=O)[C@@]12CCCCN1[C@H](c1ccc(-c3ccc4c(c3)OCO4)c(OC)c1)[C@@H]1C(=O)N(C)C(=O)[C@@H]12	FUS suppressor 11.2µM, TDP43 rescue 12.6µM
CC(=O)Nc1ccc(S(=O)(=O)NCC2(N3CCOCC3)CCCCC2)cc1	none
O=C(O)CNS(=O)(=O)c1ccc(-c2ccccc2)cc1	none (no result: uPA generation, FUS suppressor, Abeta rescue, TDP43 rescue, aSyn rescue)
COC(=O)c1ccccc1NC(=O)Cn1cnc2sc(C)c(S(=O)(=O)N3CCC(C)CC3)c2c1=O	none (no result: uPA generation, BCR signal inh, aSyn rescue)
CCOC(=O)c1ccc(CSc2n[nH]c(C)n2)o1	none
COc1cccc(C=C(C(C)=O)C(=O)c2ccccc2)c1	TDP43 rescue 11.2µM, aSyn rescue inconclusive (no result: uPA generation, BCR signal inh)
Cc1cc(C)nc(NS(=O)(=O)c2ccc(NC(=O)c3cccs3)cc2)n1	BCR signal inh inconclusive
COc1cc(OC)c(/C=C2\C(=O)Nc3ccccc32)c(OC)c1	uPA generation 7.94µM, BCR signal inh inconclusive
CCn1c2ccccc2c2nc3ccccc3nc21	TDP43 rescue 10µM
Cc1ccccc1S(=O)(=O)NC(=O)C1(C)CCN1C(=O)c1ccccc1CCc1ccccc1 (stereo unspecified)	FUS suppressor inconclusive, TDP43 rescue 35µM (no result: uPA generation, BCR signal inh)
CC(/C=N/NC(=O)c1ccccn1)=C\c1ccco1	uPA generation inconclusive, BCR signal inh inconclusive
Cc1ccc2cc(C3C(C#N)=C(N)Oc4c3ccc3cccnc43)c(=O)[nH]c2c1 (stereo unspecified)	FUS suppressor 28.2µM (no result: uPA generation)

Compound activity as filed in PubChem BioAssay.
